# Assay outcomes from PubChem BioAssay.
# HPGD inh – inhibitors of human 15-hydroxyprostaglandin dehydrogenase (HPGD); P15428; purified HPGD, NADH fluorescence kinetic, PGE2 substrate; Potency, µM, without a hit: at the top dose activity change, negative = inhibition, hits mostly inhibitors; 4.3% of 150,000 active; AID 894; note: potency is the fitted concentration of half-maximal effect
#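 NADH formation kinetics: reaction with 30 uM PGE2 and 1 mM NAD+ (final), 20 nM enzyme, Tris-HCl pH 8 with Tween 20, after 15 min compound preincubation at room temperature. Fluorescence change, last versus first of five reads.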
# ALDH1A1 inh – blocks purified human ALDH1A1 activity. Purified ALDH1A1, NADH fluorescence, propionaldehyde substrate. Potency, µM (doses to about 75.3 µM), inactives show at the top dose activity, negative = inhibition, most hits filed as inhibitors. 7.3% of 220,000 active. AID 1030;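 note: potency is the fitted concentration of half-maximal effect; plate controls were no enzyme wells and a reference inhibitor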
# Target sequence (P00352 whole entry, looked up): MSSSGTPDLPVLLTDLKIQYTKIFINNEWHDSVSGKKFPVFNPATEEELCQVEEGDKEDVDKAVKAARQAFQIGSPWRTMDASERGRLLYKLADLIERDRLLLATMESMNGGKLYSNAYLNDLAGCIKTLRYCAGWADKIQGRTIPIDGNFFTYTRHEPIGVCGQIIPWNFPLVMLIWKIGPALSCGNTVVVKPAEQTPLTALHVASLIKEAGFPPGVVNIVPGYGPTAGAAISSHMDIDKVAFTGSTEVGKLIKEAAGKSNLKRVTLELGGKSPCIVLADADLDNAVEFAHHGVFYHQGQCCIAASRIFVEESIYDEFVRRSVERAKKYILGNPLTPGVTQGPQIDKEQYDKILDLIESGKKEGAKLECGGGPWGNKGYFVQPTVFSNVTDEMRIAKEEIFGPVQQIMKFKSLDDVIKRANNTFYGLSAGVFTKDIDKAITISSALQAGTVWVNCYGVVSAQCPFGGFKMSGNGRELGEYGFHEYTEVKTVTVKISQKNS
# PNC inhibitor – perinucleolar compartment assembly inhibition; PC3M PTB-GFP, PNC prevalence imaging, 16 h; hits give low values; activity change (PNC), negative = inhibition, % at 10 µM; 3.1% of 140,000 active;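 active = readout at or below -70, meaning at least 70% loss of cells showing the perinucleolar compartment, a nuclear body marking cancer cells; inconclusive = readout between -30 and a set limit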;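 note: plate controls were DMSO wells for no effect and camptothecin positive control wells for full effect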
#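 Read-out is percentage of cells bearing a perinucleolar compartment, from automated 20x imaging of fixed, Hoechst-stained PC3M PTB-GFP cells. Cells were seeded 4 h, then exposed 16 h to compound (23 nl of library stock) in duplicate plates.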
# The depositor's hits bear a star; ? = inconclusive; . = not tested or not shown; [ ] = dose if it differs, or a comment. Only some compounds are listed: those with a hit (about 11% of all), similar ones and a draw of the others. Unless noted, calls come from the whole dose curve; as a rule, active = well fitted inhibition curve with a large enough effect (not every such curve was filed as active); inconclusive = small, poorly fitted or top-dose-only effect, or another doubt; inactive = no such curve, though single readings can be large or run the other way. Unless noted, % is set by controls: 0 for no effect and ±100 for the full control effect.
SMILES,HPGD inh,ALDH1A1 inh,PNC inhibitor
O=C(O)c1ccc(-n2nnnc2SCc2ccccc2)cc1,20µM*,2%,?
Cc1noc(C)c1-c1cc(NCCN2CCOCC2)ncn1,.,20µM*,.
CN(C)C(=O)c1ccc(-c2nccc(NCc3cccs3)n2)cc1,.,7%,.
COCCNC(=O)c1cccc(NS(=O)(=O)c2cccc3cccnc23)c1,4%,?,10
CNCC/C=C1/c2ccccc2CSc2ccccc21,0%,-15%,3
Cc1cccc(N=Cc2[nH]c3ccc(Br)c(Cl)c3c2O)c1,14µM*,4.5µM*,11
CC1Cc2ccccc2N1CC(=O)NC(c1ccccc1)c1ccccc1 (stereo unspecified),-8%,?,42
COc1ccccc1CNC(=O)Cc1ccc(Br)cc1,-26%,?,-21
N#Cc1c2n(c(=S)n(-c3ccc(F)cc3)c1=O)CCCCC2,.,7%,.
CC(C)C1(C)C(=O)N=C2c3ccccc3C(=O)N21 (stereo unspecified),2%,7%,?
COc1ccc2cc1Oc1ccc(cc1)C[C@@H]1c3c(cc(OC)c4c3Oc3cc5c(cc3O4)CCN[C@H]5C2)CCN1C,-1%,3%[13.5 µM],.
Cc1cc(C(=O)CCl)c(C)n1Cc1ccco1,.,0.1µM*,.
O=C(NCCc1ccccc1)c1cccc(Br)n1,-28%,-4%,.
Cc1ccc(-n2[nH]c(=O)c3cccnc32)cc1,16µM*,4%,36
Cc1ccc(S(=O)(=O)Cc2ccc(C(=O)N3CCN(Cc4ccccc4)CC3)o2)cc1,-23%,8.9µM*,?
O=C(Nc1cc(Cl)cc(Cl)c1)C(NCC1CCCO1)c1ccccc1 (stereo unspecified),.,4.5µM*,22
CNS(=O)(=O)c1cccc(C(=O)OCC(=O)N(Cc2ccccc2)C(C)(C)C)c1,.,4%,.
COc1ccc2nc(NC(=O)c3cccc(OCc4c(C)noc4C)c3)sc2c1,?,?,-91*
Cc1cc(C)cc(NC(=S)NCCN(C2CCCCC2)C2CCCC2)c1,.,-7%,.
COc1cccc(OC)c1OCC(C)CNCC1CCCO1 (stereo unspecified),-12%,-11%,0
Cc1cc(C(F)(F)F)n(-c2nc(C(=O)Nc3ccccc3Oc3ccccc3)cs2)n1,-16%,10%,27
COc1ccc2cc3cc(C(=O)Nc4cc(OC)c(OC)c(OC)c4)oc3nc2c1,-27%,?,-105*
Cc1c(Cl)cccc1NC(=O)CC1SCCNC1=O (stereo unspecified),-1%,0%,-10
COC(=O)C1=C(C(=O)OC)[C@@H]2N(Cc3ccccc3)c3ccccc3[C@@]23C[C@@H](C(=O)OC)N(S(=O)(=O)c2ccc([N+](=O)[O-])cc2)C3=N1,-3%,-8%[13.5 µM],.
CCOC(=O)c1ccc(NC(=O)Cn2nnc(-c3ccccc3)n2)cc1,.,25µM*,?
SMILES,HPGD inh,ALDH1A1 inh,PNC inhibitor
CC(CNc1ccccc1O)C(=O)O (stereo unspecified),-5%,?,23
Cc1cc(C)c(OCC(=O)Nc2nnc(-c3ccco3)o2)c(C)c1,.,0%,.
C=CCn1c2ccccc2c2nnc(SCC(=O)OCN3C(=O)c4ccccc4C3=O)nc21,?,-4%,357
CCOc1ccccc1C(=O)Nc1nnc(C(C)C)s1,-12%,1.3µM*,25
Cc1ccc(Cn2c(SCC(C)C)nc3c2c(=O)n(C)c(=O)n3C)cc1,-25%,2µM*,?
CN1CCN(S(=O)(=O)c2ccc(N3CCc4ccccc4C3)nc2)CC1,.,-6%,.
CCOC(=O)c1ccc(N2C(=O)CC(NC3CCN(C(=O)c4ccc(F)cc4)CC3)C2=O)cc1 (stereo unspecified),-7%,14µM*,-1
COc1cc(Cn2c(-c3nonc3N)nc3ccccc32)ccc1C,-4%,5%,?
CCn1c(SCC(=O)NCc2ccccc2)nnc1-c1cccnc1,.,10%,.
CS/C(=N\S(=O)(=O)c1cccs1)NC(=O)CSc1nc2ccccc2s1,25µM*,28µM*,14
Cc1ccsc1/C=N/NC(=O)c1ccc([N+](=O)[O-])cc1,.,-10%,.
CC(C)(C)C1CCc2sc(C(=O)NNC(=O)CCl)cc2C1 (stereo unspecified),.,3.2µM*,.
COc1ccc(OC)c(S(=O)(=O)Nc2ccc(C(C)=O)cc2)c1,.,16%,-7
Cn1cc(SCC(=O)N2CCCc3ccccc32)c2ccccc21,-14%,10µM*,-10
COc1ccc(C2SCC(=O)N2CCCN(C)C)cc1 (stereo unspecified),-8%,1%,10
C[C@H]1CC[C@H]2C(=O)N[C@H](Cc3ccccc3)C(=O)N2[C@@H]1c1ccccc1,-7%,5%[13.5 µM],?
CCOC(=O)CSc1ccc(S(=O)(=O)N2CCCCC2)cc1[N+](=O)[O-],-7%,-11%,9
CCCn1nc(C(=O)NCc2ccccn2)c2ccccc2c1=O,-4%,10µM*,15
Cc1cc(C)nc(Nc2nc3ccccc3[nH]2)n1,-13%,-1%,?
COC(=O)c1sc(N2C(=O)C(=O)/C(=C(/O)c3ccccc3)C2c2ccco2)nc1C (stereo unspecified),25µM*,-2%,-84*
COc1ccc(Cn2c(SCc3cc(C)ccc3C)nc3cc(OC)c(OC)cc3c2=N)cc1,?,?,-114*
Cc1cccc(OCCOC(=O)Nc2ccccc2)c1,-8%,6%,-10
CCOC(=O)c1c(C)c(C(=O)N(C)C2CCCCC2)c(C)n1C,-18%,-10%,53
O=C1S/C(=C\c2ccc(N3CCOCC3)o2)C(=O)N1Cc1c(F)cccc1Cl,?,0.13µM*,28
Cc1ccc(C(=O)c2ccccc2C(=O)O)cc1C,.,20%,.
SMILES,HPGD inh,ALDH1A1 inh,PNC inhibitor
CSc1nc2c(c(=O)[nH]1)CCCC2,-16%,8%,-5
CCn1c(CCNC(=O)c2ccccc2Cl)n[nH]c1=S,-3%,-1%,-21
COc1cc(OC)cc(C(=O)N2CCN(c3ncccn3)CC2)c1,-13%,-21%,-11
Cc1nc2ccccn2c1C(=O)NCc1cccnc1,-5%,2%,-85*
CCN(CC)c1ccc(/C=N/N2CCN(Cc3ccc(C)cc3C)CC2)c(O)c1,-8%,?,-21
COc1cc(CN(C2CCCCC2C)S(=O)(=O)c2ccc(S(=O)(=O)NC3CC3)cc2)cc(OC)c1OC (stereo unspecified),-17%,-4%,-18
CCCCc1nnc(NC(=O)C(C)Sc2nc(C)cc(=O)[nH]2)s1 (stereo unspecified),?,2%,-1
COc1ccccc1NC(=O)/C=C\C(=O)O,.,0%,.
Clc1cccc(Nc2c3c(nc4ncnn24)CCC3)c1,16µM*,?,?
Cc1ccc(C(=O)C2(C)C3c4cc(Br)ccc4OC(=O)C32C(=O)c2ccco2)cc1 (stereo unspecified),-10%,-4%,-14
CC(C)(C)C(=O)COC(=O)c1ccc(N)c([N+](=O)[O-])c1,.,-14%,.
Cc1nn(-c2ccc(F)cc2)c(C)c1NS(=O)(=O)c1ccc(Cl)cc1,-17%,11%,-25
O=C(CCN1CCCCC1)N1CCc2c([nH]c3ccccc23)[C@H]1c1cccnc1,-6%,12%[13.5 µM],.
NS(=O)(=O)c1ccc(NC(=O)CN2CCCC2)cc1,.,-1%,.
COc1ccc(Cn2c(CCCO)nc3ccccc32)cc1OC,-5%,16%,?
Cc1ccc(NC(=S)N/N=C/c2ccc([N+](=O)[O-])s2)cc1,?,11µM*,35
